The sample as a whole holds a higher share of hits than the screen did.
Shiga toxin inh: Shiga toxin inhibition; Vero cells, Shiga toxin protein synthesis inhibition reporter; inhibition, % at 38.7 µM; actives 9.2% (n = 290,000); AID 2315; in the data active = inhibition mostly above about 28%, no sharp cut-off; inactive = mostly below about 43%; note: 0% is about no effect
RE007 growth inh: less growth of the S. pombe RE007 Vpr strain; S. pombe RE007 Vpr strain, BacTiter-Glo ATP luminescence, 24 h; Potency, µM (top dose mostly 92.2 µM), for the others: at the highest dose activity change, negative = less growth, actives largely listed as inhibitors; actives 0.21% (n = 360,000); AID 651644; active = well fitted falling curve with a large enough effect; inconclusive = small, poorly fitted or top-dose-only effect; inactive = no such curve, though single readings can be large or run the other way; note: potency is the fitted concentration of half-maximal effect; % is set by controls: 0 for no effect and ±100 for the full control effect; nearly all actives have a fitted effect of over 50% in size
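Fission yeast RE007 carrying one integrated HIV-1 vpr copy, seeded at OD 0.01 in PMG+AL medium with 23 nL pinned compound. Grown 24 h at 30 degrees; viability read by BacTiter-Glo luminescence after 5 min.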
Tb PYK inh: inhibitors of Trypanosoma brucei pyruvate kinase | Q57TT1 | TbPYK enzyme, Kinase-Glo Plus ATP luminescence, 45 min | Potency, µM (series often up to 76.8 µM), for inactives: at the top dose activity, negative = inhibition, usual class: inhibitors | actives 0.12% (n = 410,000) | AID 624173; note: potency is the fitted concentration of half-maximal effect; % is set by controls: 0 for no effect and ±100 for the full control effect; nearly all actives have a fitted effect of over 50% in size
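Quantitative HTS: titrated library compounds versus trypanosomal pyruvate kinase in TEA buffer (pH 7.2) containing KCl, MgCl2, BSA and Tween-20. Reactions were initiated with ADP, 130 uM final. Kinase-Glo Plus luminescence was read after 45 min at RT.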
Cycloheximide cs: counter-screen for Shiga toxin inhibitors: cycloheximide protein synthesis inhibition. max response, %. cell reporter, cycloheximide protein synthesis inhibition counterscreen. actives 12% (n = 300,000). AID 2314; in the data active = max response mostly above about 13%, no sharp cut-off; inactive = mostly below about 14%; note: read at 38.3 µM for the half of the compounds with a filed dose; 0% is about no effect
Giardia FBPA inh: inhibitors of Giardia lamblia fructose-1,6-bisphosphate aldolase | A8B2U2 | purified Giardia FBPA | Potency, µM (series often up to 59.6 µM), without a hit: at the top dose activity, negative = inhibition, most hits filed as inhibitors | actives 0.71% (n = 290,000) | AID 2451; note: potency is the fitted concentration of half-maximal effect; % is set by controls: 0 for no effect and ±100 for the full control effect; nearly all actives have a fitted effect of over 55% in size
Target sequence (A8B2U2 whole entry, looked up): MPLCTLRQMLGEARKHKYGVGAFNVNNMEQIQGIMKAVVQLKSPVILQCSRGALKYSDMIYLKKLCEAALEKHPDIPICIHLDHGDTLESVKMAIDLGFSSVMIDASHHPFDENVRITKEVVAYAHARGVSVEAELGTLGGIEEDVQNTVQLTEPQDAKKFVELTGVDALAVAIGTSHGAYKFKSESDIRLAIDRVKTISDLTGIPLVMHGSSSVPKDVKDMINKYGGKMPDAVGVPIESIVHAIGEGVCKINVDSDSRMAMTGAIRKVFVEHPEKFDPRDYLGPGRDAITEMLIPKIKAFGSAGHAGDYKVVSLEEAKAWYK
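Giardia FBPA (40 nM reagent) was preincubated 10 min at RT with compound (up to 57.5 uM final), then substrate plus GAPDH/TPI/NAD/arsenate coupling system with diaphorase/resazurin was added; resorufin fluorescence (525/598 nm) was read after 20 min.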
LmPK inhibitor: inhibitors of Leishmania mexicana pyruvate kinase; Q27686; purified LmPK, Kinase-Glo ATP luminescence, 1 h; Potency, µM (highest dose often 57.5 µM), without a hit: top-dose activity change, negative = inhibition, actives largely listed as inhibitors; actives 0.37% (n = 290,000); AID 1721; note: potency is the fitted concentration of half-maximal effect; % is set by controls: 0 for no effect and ±100 for the full control effect
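In 50 mM imidazole pH 7.2 with 7 mM MgCl2, LmPK (0.1 nM) turned over PEP (0.5 mM) and ADP (0.1 mM) for 1 h at room temperature. Luciferase read-out of ATP.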
* marks the source's active call; other numbers are inactive results; ? = inconclusive; · = not tested or not shown. Unless noted, calls come from the whole dose curve; as a rule, active = well fitted curve in the direction sought with a large enough effect; inconclusive = small, poorly fitted or top-dose-only effect, or another doubt; inactive = no such curve, though single readings can be large; an effect the other way counts as inactive or inconclusive.

SMILES | Shiga toxin inh | RE007 growth inh | Tb PYK inh | Cycloheximide cs | Giardia FBPA inh | LmPK inhibitor
COc1ccc(Cl)cc1NC(=O)NNC(=O)C(=O)Nc1ccc(F)cc1 | · | 1% | -10% | · | · | ·
O=C(c1ccc(-c2ccccc2Cl)o1)N1CCCCCCC1 | · | -20% | -1% | · | · | ·
O=C(NCC1COc2ccccc2O1)c1ccc(NC(=O)C2CCCO2)cc1 (configuration not stated) | 37* | 12% | -4% | 15* | 2% | 1%
Cc1csc(NC(=O)c2ccc(S(=O)(=O)N(C)c3ccccc3)cc2)n1 | 42* | -2% | -9% | 34* | 5% | -2%
CCCC(=O)Nc1ccc(NC(=O)c2ccccc2Cl)nc1 | 57 | 13% | 1% | 40* | -7% | -2%
c1ccc2cc3[nH]c(CN4CCOCC4)nc3cc2c1 | 35* | 7% | 8% | 17* | 0% | 0%
Cc1ccc(NC(=O)c2ccc3nsnc3c2)c(C)c1 | 35* | 4% | -9% | 30* | -9% | 0%
CSc1cccc(NC(=O)c2ccccn2)c1 | 103* | · | · | 37* | 1% | -24%
CCn1c(C)c(CS(=O)(=O)c2ccccc2)[nH]c1=O | 108 | -2% | -29% | 34* | 1% | 9%
O=C(Cn1nnc(-c2cccs2)n1)NCc1ccco1 | 51* | -4% | -12% | 12* | 0% | 1%
O=C(c1ccccc1)n1nc(-c2ccccc2)nc1NCc1ccco1 | 14 | -9% | 2% | 11 | -1% | 1%
Cc1cccc(N2C(=O)NC(=O)/C(=C\C=C\c3ccco3)C2=O)c1 | 42 | 8% | -14% | 20* | -10% | 12%
Cc1cc(CN(C)C(=O)c2ccc3nc(Cc4ccccc4F)oc3c2)n[nH]1 | 7 | 22% | 4% | -1 | · | 8%
CCOC(=O)c1ccc(NC(=O)C2=C(C)Nc3nc(SCc4ccc(Cl)cc4)nn3C2c2ccc(OC)cc2)cc1 (configuration not stated) | · | · | -2% | · | · | ·
O=C(CCC(=O)N1CC2CCCN2c2ccccc21)NCc1ccccc1F (configuration not stated) | · | · | -2% | · | · | ·
O=C(c1csnn1)N1CCC2(CC1)CCN(c1ccccn1)CC2 | · | · | -5% | · | -10% | ·
N#CCc1ccc(C(=O)c2ccccc2)s1 | 44 | -13% | 0% | 18* | -1% | 2%
CCn1c(=O)cc(OCC(=O)N(C)c2cc(Cl)ccc2C)c2ccccc21 | · | · | -3% | · | · | ·
CC(C)(C)N1CC(COc2ccccc2)OC1=O (configuration not stated) | 23 | -7% | -10% | 21* | 5% | 7%
C=CCn1cccc(C(=O)Nc2ccc(F)cc2)c1=O | 63* | -10% | 0% | 39* | 7% | -2%
CCOC(=O)C1CCN(CC(=O)N2CCc3ccccc32)CC1 | 16 | -6% | 14% | -1 | 8% | 1%
COc1ccc(-c2nc(SCC(=O)NC3CCCC3)c(-c3ccc(C)cc3)[nH]2)cc1OC | · | · | 0% | · | · | ·
Cc1occc1C(=O)NN=C1C2CC3CC(C2)CC1C3 | 30* | -7% | -3% | 28* | -2% | 1%
Clc1ccc2ccc3cccnc3c2n1 | 51 | ? | 6% | 5 | -1% | -1%
CC(C)(C)OC(=O)N1CCC[C@H]1C(=O)NCc1ccc(Cl)cc1Cl | -6 | -9% | 0% | -1 | 8% | -1%
SMILES | Shiga toxin inh | RE007 growth inh | Tb PYK inh | Cycloheximide cs | Giardia FBPA inh | LmPK inhibitor
O=C(NNC(=O)c1ccccc1OCc1ccccc1)c1ccccc1O | 6 | 10% | 4% | 12 | · | -11%
O=[N+]([O-])c1cc(Cl)ccc1-c1nc(-c2ccccc2)no1 | 62* | -28% | 3% | 58* | 2% | -8%
O=C(O)Cc1cc2ccccc2nc1C(=O)O | · | · | · | · | -26% | ·
COc1ccc(/C=C2/C(=O)N(c3nc4ccccc4s3)N=C2CSc2ccc(Cl)cc2)cc1 | 14 | -8% | -1% | 14* | -14% | -1%
c1ccc(-c2nnc(-c3ccccc3)o2)cc1 | 85* | ? | 3% | 31* | 2% | ?
Cc1ccc(N=Nc2ccc(O)c3ncccc23)cc1C | 100* | 4% | -2% | 28* | -1% | 0%

Compound activity as filed in PubChem BioAssay.
